Test results as given in PubChem BioAssay (NCATS).
Unmarked numbers belong to inactive results. Calls come from the whole dose curve.

target: Glucocorticoid receptor (Homo sapiens) (UniProt P04150); test: GR-EFC Redistribution (AID 451); settings: CHO-K1 GR-EFC translocation, beta-gal luminescence, 2 h
Source text: NIH Molecular Libraries Screening Centers Network [MLSCN]
NIH Chemical Genomics Center [NCGC]
The glucocorticoid receptor (GR) is a cytoplasmic receptor that belongs to the nuclear receptor family of ligand-dependent transcription factors. Upon glucocorticoid binding to its receptor, the glucocorticoid-GR complex translocates into the nucleus, where it binds as a dimer to specific DNA sequences (glucocorticoid response elements), enhancing or suppressing transcription of a wide variety of glucocorticoid-responsive genes. In addition to their important roles in normal physiology and metabolism, glucocorticoids are administered exogenously as treatments for a wide variety of allergic, autoimmune, and neoplastic conditions. Identification of compounds that modulate aspects of GR signalling would be useful in dissecting glucocorticoid response pathways as well as developing GR modulators with more targeted clinical effects.
Traditionally, GR modulators have been identified using receptor binding or direct transactivation assays. However, assays for glucocorticoid-dependent nuclear translocation can also be used to screen for compounds affecting GR signaling.
Immunocytochemical staining has been used to assay for GR translocation, but is not suitable for high throughout screening due to the multiple reagent addition and wash steps required. Recently, a novel cell-based GR assay in Enzyme Fragment Complementation (EFC) format was developed by DiscoveRx (Fremont, CA). The assay uses EFC of b-galactosidase (b-gal) as an indicator of GR-translocation in engineered CHO-K1 biosensor cells. The enzyme acceptor (EA) fragment of b-gal resides in the nucleus , as designed through the use of a proprietary set of sequence additions and modifications. The small peptide enzyme donor (ED) fragment of b-gal is fused directly to the C-terminus of GR, and is localized in the cytoplasm is the absence of receptor signaling. Upon binding to a GR ligand, the complex translocates to the nucleus, where intact enzyme activity is restored by complementation and b-gal activity is detected. We optimized this GR-EFC assay in homogenous 1536-well plate assay format for high throughput screening.
NCGC Assay Protocol Summary:
CHO-K1 cells stably expressing NLS-enzyme acceptor fragment (EA) of b-gal and GR-enzyme donor (ED) fragment of b-gal were maintained in F12 medium (Invitrogen, Carlsbad, CA) at 37 Celsius degrees under a humidified atmosphere containing 5% CO2 and 95% air. The medium contained 10% FBS, 2 mM L-glutamine, 50 U/ml penicillin 50 ug/ml streptomycin, and 250 ug/ml hygromycin and 500 ug/ml G418 (Invitrogen).
GR-translocation was measured beta-gal enzyme activity using the PathHunter Detection Kit containing cell membrane permeablizing reagent and beta-gal substrate (DiscoveRx, Fremont, CA). All compounds were screened as titrations from 0.6 nM to 46 uM final concentration. The assay was performed in 1536-well format as follows:
5 uL cell suspension (1,000 cells)/well
Incubation at 37 Celsius degrees for two hours
1.25 uL 1X detection buffer from the kit supplied by DiscoveRx
Incubation at room temperature for one hour
Read plate in luminescence mode in ViewLux plate reader (PerkinElmer)
Keywords: NIH Roadmap, MLSCN, MLI, MLSMR, GR-EFC, GREFC, qHTS, NCGC
Potency is the fitted concentration of half-maximal effect.

Sequence of Glucocorticoid receptor (Homo sapiens) (P04150 whole entry, looked up): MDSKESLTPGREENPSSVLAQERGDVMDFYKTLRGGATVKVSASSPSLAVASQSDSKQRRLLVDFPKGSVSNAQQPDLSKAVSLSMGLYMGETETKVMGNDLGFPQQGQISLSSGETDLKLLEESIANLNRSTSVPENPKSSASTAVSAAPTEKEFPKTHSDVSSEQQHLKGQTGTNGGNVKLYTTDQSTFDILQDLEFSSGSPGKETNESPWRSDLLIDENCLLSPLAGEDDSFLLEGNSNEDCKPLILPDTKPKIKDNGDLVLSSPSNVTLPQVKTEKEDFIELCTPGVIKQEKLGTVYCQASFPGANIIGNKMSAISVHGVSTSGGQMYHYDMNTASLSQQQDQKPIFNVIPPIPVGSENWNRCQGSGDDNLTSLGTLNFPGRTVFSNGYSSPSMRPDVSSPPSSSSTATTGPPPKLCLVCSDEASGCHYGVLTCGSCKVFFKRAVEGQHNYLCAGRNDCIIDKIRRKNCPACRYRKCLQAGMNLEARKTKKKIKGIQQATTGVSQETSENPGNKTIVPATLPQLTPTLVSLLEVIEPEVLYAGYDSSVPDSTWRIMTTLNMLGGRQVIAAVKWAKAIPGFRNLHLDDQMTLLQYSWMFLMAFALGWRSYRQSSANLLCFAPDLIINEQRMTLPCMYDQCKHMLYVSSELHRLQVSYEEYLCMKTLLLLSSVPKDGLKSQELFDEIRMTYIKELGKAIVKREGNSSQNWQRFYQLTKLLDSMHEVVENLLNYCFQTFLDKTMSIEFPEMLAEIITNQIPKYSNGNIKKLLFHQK

Structure (SMILES) | Potency [µM]
Cc1ccc(S(=O)ON2CCC(C(=O)O)(c3ccccc3)CC2)cc1 (stereo not given) | > 9.22
S=P(C1CCCCC1)(C1CCCCC1)[C@H](c1cccnc1)N1CCCC1 | > 9.22
O=P(O)(O)CCP(=O)(O)O | > 9.22
O=S(=O)(NCCO)c1cc[c]([Sb](=[O])([OH])[OH])cc1 | > 9.22
CN[C@H](Cc1ccccc1)c1cccc(OC)c1O | > 9.22
CC[C@H]1CN2CCc3cc(OC)c(OC)cc3[C@H]2C[C@@H]1C[C@H]1NCCc2c1[nH]c1ccc(O)cc21 | > 9.22
Cc1ccc(OP(=O)(Oc2ccc(C)cc2)N2C=Cc3ccccc3[C@H]2C#N)cc1 | > 9.22
NCCSC(c1ccccc1)c1ccccc1 | > 9.22
CCNC(C)(C)[C@@H](SS)c1ccc(Br)cc1 | > 9.22
N[C@@H](Cc1cc(Br)c(O)c(Br)c1)C(=O)O | > 9.22
O=C(O)CSCC(=O)O | > 9.22
N[C@@H](Cc1ccccc1)P(=O)(O)O | > 9.22
C[n+]1c(/C=C\c2ccc(O)c3ncccc23)[se]c2ccccc21 | > 9.22
O=C(O)c1cc(N=Nc2ccc([As](=O)(O)O)cc2)ccc1O | > 9.22
Nc1ccccc1O.O.O=C(O)[C@H]1[O][Sb][O][C@H]1C(=O)O | > 9.22
O=[As](O)(O)c1ccc(Cc2ccc([As](=O)(O)O)cc2)cc1 | > 9.22
COc1cccc2c1C(=O)c1c(O)c3c(c(O)c1C2=O)C[C@](O)(/C(C)=N\O)C[C@@H]3O[C@H]1C[C@H](N)[C@@H](O)[C@H](C)O1 | > 9.22
C[N+]1(C)C2CC(OC(=O)C(CO)c3ccccc3)CC1[C@@H]1O[C@H]21 (stereo not given in full) | > 46
N=C(N)n1cc(/C=N\N=C(N)N)cn1 | > 9.22
C[N+]1([O-])[C@H]2CC[C@H]1CC(OC(=O)[C@@H](CO)c1ccccc1)C2 (stereo not given in full) | > 9.22

Structure (SMILES) | Potency [µM]
Nc1ncnc2c1ncn2[C@@H]1O[C@@H](COP(=O)(O)CP(=O)(O)OP(=O)(O)O)[C@H](O)[C@@H]1O | > 46
O=[N+]([O-])c1cc(-c2ccc([As](=O)(O)O)cc2)ccc1[As](=O)(O)O | > 9.22
CCn1cnc2c(Nc3cccc(Cl)c3)nc(N[C@@H]3CCCC[C@H]3N)nc21 | > 46
COc1cc2c(cc1O)C[C@@H]1c3c(cc(O)c(OC)c3-2)CCN1C | > 9.22
O=C(O)[C@H]1CCN1 | > 46
NC(CCl)=N[C@H]1CN2CCC1CC2 | > 9.22
Oc1ccc2c3c1O[C@@H]1c4[nH]c5c(c4C[C@@]4(O)[C@@H](C2)N(CC2CC2)CC[C@]314)C[C@]1(O)[C@@H]2Cc3ccc(O)c4c3[C@@]1(CCN2CC1CC1)[C@H]5O4 | > 46
[N-]=[N+]=NCC(=O)c1c[nH]c(=O)[nH]c1=O | > 9.22
N[C@@H](CP(=O)(O)O)C(=O)O | > 9.22
c1csc(CN2CCCC3(CCNCC3)C2)n1 | > 46
c1ccc2c(c1)Sc1ccccc1N2C[C@H]1CN2CCC1CC2 | > 9.22
CN(C)CCCNc1c2c(nc3ccc(Cl)cc13)CCCC2 | > 9.22
NCCP(=O)(O)O | > 9.22
Oc1c(Cl)c(Cl)c(Cl)c(Cl)c1Cl (tested in a mixture with another compound) | > 9.22
CC[C@@](O)(C(=O)O)c1cc2n(c(=O)c1CO)Cc1cc3ccccc3nc1-2 | > 9.22
C[C@H](CC(C#N)(c1ccccc1)c1ccccc1)N1CCCCC1 | > 9.22
O=C(O)CS(=O)(=O)C(c1ccccc1)c1ccccc1 | > 9.22
CN(CCC(=O)O)C1=Nc2ccc(Cl)cc2C(c2ccccc2)=[N+]([O-])C1 | > 9.22
O=C(O)[C@H]1[O][Sb][O][C@@H](C(=O)O)C1O (stereo not given in full) | > 9.22
CN(C)[C@@H]1C(=O)C(C(N)=O)=C(O)[C@]2(O)C(=O)C3=C(O)c4c(O)cccc4[C@](C)(O)[C@H]3C[C@@H]12 | > 9.22
